Rows were chosen to be rich in hits. Some 10% of all compounds tested hit in one or more screens of this group.
HPGD block – inhibitors of human 15-hydroxyprostaglandin dehydrogenase (HPGD); actives 4.3% (n = 150,000); Potency, µM, for the others: at the highest dose activity change, negative = inhibition, actives largely listed as inhibitors; purified HPGD, NADH fluorescence kinetic, PGE2 substrate; P15428; AID 894; also: potency is read from the fitted curve at half-maximal effect
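NADH formation kinetics: reaction with 30 uM PGE2 and 1 mM NAD+ (final), 20 nM enzyme, Tris-HCl pH 8 with Tween 20, after 15 min compound preincubation at room temperature. Fluorescence change, last versus first of five reads.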
Lamin A splicing – LMNA splicing modulation; AID 1487; Potency, µM (highest dose often 46.1 µM), for the others: at the highest dose ratio change, negative = inhibition, usual class: inhibitors; actives 0.01% (n = 200,000); HeLa LMNA splicing GFP/RFP minigene ratio, 48 h; active = well fitted inhibition curve with a large enough effect in the signal ratio, with a control signal flat, not every such curve was filed as active; inconclusive = small, poorly fitted or top-dose-only effect, or effect the other way, or a change in a side signal; the % refers to the signal ratio; also: potency is read from the fitted curve at half-maximal effect
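S3 HeLa stable clones carrying a lamin A-EGFP splicing minigene plus DsRed2 were seeded at 600 cells/well in Opti-MEM with 2% FBS, pin-dosed and incubated 48 h at 37°C. Acumen cytometry (488 nm) gave the GFP/RFP total-intensity ratio.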
Luc counter – blocks Kinase-Glo luciferase, a counter-screen artifact; Q27757; Kinase-Glo luciferase, ATP luminescence, 8 min; Potency, µM (doses to about 38.3 µM), for inactives: at the top dose activity change, negative = inhibition, actives largely listed as inhibitors; actives 0.28% (n = 200,000); AID 1379; active = well fitted inhibition curve with a large enough effect; inconclusive = small, poorly fitted or top-dose-only effect; also: potency is read from the fitted curve at half-maximal effect; nearly all actives have a fitted effect of over 60% in size
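Compound is pinned into ATP-containing buffer (10 uM ATP, imidazole pH 7.2, 7 mM MgCl2). Kinase-Glo luciferase reagent is then added. Light output is recorded following an 8-min room-temperature incubation.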
ALDH1A1 block – blocks purified human ALDH1A1 activity; Potency, µM (top dose mostly 75.3 µM), for the others: at the top dose activity, negative = inhibition, usual class: inhibitors; Purified ALDH1A1, NADH fluorescence, propionaldehyde substrate; actives 7.3% (n = 220,000); AID 1030; P00352;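 also: potency is read from the fitted curve at half-maximal effect; plate controls were no enzyme wells and a reference inhibitor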
Target sequence (P00352 whole entry, looked up): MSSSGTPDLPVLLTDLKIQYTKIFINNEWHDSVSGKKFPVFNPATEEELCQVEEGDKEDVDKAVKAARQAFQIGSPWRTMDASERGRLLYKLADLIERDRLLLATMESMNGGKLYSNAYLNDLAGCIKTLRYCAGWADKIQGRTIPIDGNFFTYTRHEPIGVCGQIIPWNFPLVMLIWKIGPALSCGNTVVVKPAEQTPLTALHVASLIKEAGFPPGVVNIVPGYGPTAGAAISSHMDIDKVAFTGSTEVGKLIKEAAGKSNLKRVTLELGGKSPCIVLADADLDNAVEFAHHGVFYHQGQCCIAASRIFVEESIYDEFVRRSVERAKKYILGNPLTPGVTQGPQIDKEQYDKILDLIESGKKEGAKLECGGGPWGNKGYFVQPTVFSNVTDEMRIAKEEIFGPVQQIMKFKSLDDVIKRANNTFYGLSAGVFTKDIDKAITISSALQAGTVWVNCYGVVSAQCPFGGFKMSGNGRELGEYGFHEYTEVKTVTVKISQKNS
PNC assembly inh – blocks assembly of the perinucleolar compartment; PC3M PTB-GFP, PNC prevalence imaging, 16 h; hits give low values; activity change (PNC), negative = inhibition, % at 10 µM; actives 3.1% (n = 140,000);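 active = readout at or below -70, meaning at least 70% loss of cells showing the perinucleolar compartment, a nuclear body marking cancer cells; inconclusive = readout between -30 and a set limit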;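 also: plate controls were DMSO wells for no effect and camptothecin positive control wells for full effect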
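Compounds are pinned in duplicate onto adhered PC3M cells stably expressing GFP-tagged PTB and incubated 16 h at 37 C. Cells are then fixed, nuclei stained with Hoechst, and PNC-positive cells counted.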
The depositor's hits bear a star; ? = inconclusive; . = not tested or not shown; [ ] = dose if it differs, or a comment. Unless noted, calls follow the shape of the dose curve; as a rule, active = well fitted inhibition curve with a large enough effect (not every such curve was filed as active); inconclusive = small, poorly fitted or top-dose-only effect, or another doubt; inactive = no such curve, though single readings can be large or run the other way. Unless noted, % is scaled to controls: 0 for no effect and ±100 for the full control effect.

SMILES	HPGD block	Lamin A splicing	Luc counter	ALDH1A1 block	PNC assembly inh
N[C@H](Cc1ccccc1)c1nn[nH]n1	0%	.	-7%[7.66 µM]	-9%[13.5 µM]	.
CCN(CC)c1ccc(/C=C2\C(=O)NC(=O)N(Cc3ccco3)C2=O)cc1	16µM*	-6%	-5%	0.5µM*	-30
C=C(C)C1CCC(C)=CC1c1c(O)cc(O)cc1CCCCC (stereo not drawn)	-4%	.	-4%[39.9 µM]	-13%	.
CC([C@H](O)c1ccccc1)N(C)C (stereo partly drawn)	-1%	-10%	-5%	20µM*	.
CCC(=O)O[C@H]1CC[C@H]2[C@@H]3CCC4=CC(=O)CC[C@]4(C)[C@H]3CC[C@]12C	-5%	?	-5%[17.1 µM]	-9%[20.9 µM]	.
NC(=S)N/N=C/c1coc2ccccc2c1=O	-19%	-5%	2%	14µM*	-5
CC12CC(c3ccccc3O1)C(C(=O)OCc1ccccc1)C(=O)N2 (stereo not drawn)	-6%	-2%	2%	1%	-119*
CN(C)C(=S)SC(=S)N(C)C	-20%	?	3%[39.9 µM]	3.5µM*	.
Nc1ccccc1O.O.O=C(O)[C@H]1[O][Sb][O][C@H]1C(=O)O	-6%	.	-4%[7.66 µM]	3.2µM*	.
CCC(=NCCN1CCOCC1)c1c(O)n(-c2ccccc2C)c(=O)[nH]c1=O	-9%	0%	-8%	?	-15
CCCCOC(C)=O	-10%	.	.	?	.
O=C(NC1CN2CCC1CC2)c1ccc(-c2ccc([N+](=O)[O-])cc2)o1 (stereo not drawn)	-29%	-4%	2%	0.45µM*	26
COC(=O)c1ccc(N2C(=O)CC(N3CCC(n4c(=O)[nH]c5ccccc54)CC3)C2=O)cc1 (stereo not drawn)	-13%	2%	-3%	10µM*	-2
S=c1[nH]nc(C2CC2)n1Cc1ccccc1	.	-11%[46 µM]	-1%	14µM*	.
O[C@H](CN1CC1)[C@@H](O)CN1CC1	-1%	.	-5%[7.66 µM]	8%[13.5 µM]	.
COP(=O)(OC)c1nc(-c2cccc3ccccc23)oc1NCCc1ccccc1	?	?	-1%	?	-91*
CC(C)(C)C(=O)CP(=O)(O)O	-3%	.	1%[7.66 µM]	2%[13.5 µM]	.
O=C(OCCCCN1C(=O)c2ccccc2C1=O)c1ccc(Br)o1	16µM*	?	1%	?	1
Cc1ccc(-c2nn(C)c(=O)c3ccccc23)cc1CNC(=O)/C=C/c1ccccc1	?	?	-3%	22µM*	?
CC(=O)[O-].CC(=O)[O-].CC(=O)[O-].[Cr+3]	-7%	.	.	6%	.
Cc1c2ccncc2c(C)c2c1[nH]c1ccccc12	-16%	?	-2%	?	-115*
CCOc1c(Cl)cc(CNc2ccc(S(N)(=O)=O)cc2)cc1OC	25µM*	?	2%	-3%	-27
C[C@H](CCC(=O)O)[C@H]1CC[C@@H]2[C@H]3CC[C@H]4C[C@@H](O)CC[C@@]4(C)[C@H]3CC[C@]21C	6%	?	-2%[17.1 µM]	8%[20.9 µM]	.
CC1CCCN(C(=O)CCl)C1 (stereo not drawn)	-6%	?	1%	0.63µM*	-116*
CC(=O)O.CC(=O)O.[Cd]	-11%	?	-2%	13µM*	.
SMILES	HPGD block	Lamin A splicing	Luc counter	ALDH1A1 block	PNC assembly inh
Nc1ncc([N+](=O)[O-])s1	?	.	.	25µM*	.
CCC(C)C(=O)OC1C(O)C2C(CN3CC(C)CCC3[C@]2(C)O)C2C[C@]34O[C@@]5(O)C(OC(=O)C(C)(O)CC)CCC3(C)C5C(OC(C)=O)C(OC(C)=O)C4[C@@]21O (stereo partly drawn)	-2%	.	3%	14%	.
CCC[C@@H]1CC2=CC(=O)CC[C@]2(C)[C@@H]2CC[C@@]3(C)[C@H](CC[C@]3(O)CCC(=O)O)[C@H]12	11%	.	1%	6%	.
O=C1NC(=S)NC(=O)C1=Cc1cccc2cc3ccccc3cc12	-16%	.	-6%[7.66 µM]	?	.
C=CCN1C(=O)/C(=C/c2cc(C)n(-c3ccccn3)c2C)C(=O)NC1=S	13µM*	4%	2%	?	-17
NCCCC[C@H](NC(=O)[C@H](Cc1ccccc1)NC(=O)[C@H](CCCN=C(N)N)NC(=O)[C@@H](N)Cc1ccc(O)cc1)C(N)=O	.	.	.	-3%	.
CCOP(=O)(OCC)c1nc(-c2cccc3ccccc23)oc1NCc1ccccc1	?	?	1%	?	?
N#C/C(=C\c1ccc(O)cc1)C(=O)O	?	-3%	-5%	?	.
CCc1ccccc1N1C(=O)/C(=C/c2ccc(N3CCN(C)CC3)o2)C(=O)NC1=S	-6%	?	-9%	?	4
CCOC(=O)c1ncn2c1CN(C)C(=O)c1cc(N=[N+]=[N-])ccc1-2	-11%	.	0%	?	.
Cc1ccc(-n2nc(C)c3c2OC(N)=C(C#N)C3c2cccs2)cc1 (stereo not drawn)	-13%	-3%	-1%	13µM*	27
CCN(CC)CCN=Cc1c(O)n(Cc2ccco2)c(=O)[nH]c1=O	.	.	.	11%	.
CN[C@H]1C[C@H]2O[C@@](C)([C@H]1OC)n1c3ccccc3c3c4c(c5c6ccccc6n2c5c31)C(=O)NC4	?	?	1%	-8%	-115*
C[C@H](NC(=O)[C@@H](N)Cc1ccc(O)cc1)C(=O)NCC(=O)N(C)[C@@H](Cc1ccccc1)C(=O)N[C@H](CO)CCS(C)=O (stereo partly drawn)	.	.	.	6%	.
C[C@H](N)C(=O)N[C@@H](C)C(=O)N[C@@H](Cc1ccccc1)C(=O)CCl	.	.	.	-16%	.
CCc1ccc(/C=C(/C#N)C(N)=S)cc1	32µM*	?	4%	32µM*	42
CCOC(=O)CSCCOc1ccc(C=C2C(=O)NC(=O)NC2=O)cc1OC	.	?	-4%	13µM*	.
COc1ccc(OP(=O)(Nc2ccccc2)Nc2ccccc2)cc1	14µM*	-7%	-3%	4%	40
CN(C)C1C(=O)C(C(N)=O)=C(O)[C@@]2(O)C(=O)C3=C(O)c4c(O)cccc4[C@@](C)(O)C3[C@H](O)C12 (stereo partly drawn)	?	.	-7%	7.1µM*	.
O=c1[nH]c(=S)n(C2CC2)c(O)c1/C=N/Nc1ccccc1	-18%	?	1%	3.2µM*	-11
Nc1ccccc1C(=O)O	-20%	20%	.	?	.
O=C(O)C(O)(c1ccc(-c2ccccc2)cc1)c1ccc(-c2ccccc2)cc1	-14%	.	-4%[7.66 µM]	-2%[13.5 µM]	.
Oc1cc(Cl)cc(Cl)c1	-9%	.	.	14%	.
Cc1cccc(NC(=O)c2cccc(NS(=O)(=O)c3ccc(Cl)cc3)c2)c1	13µM*	?	-4%	?	-5
CN1C(=O)NC(c2cccc(O)c2)C(C(=O)c2cccs2)C1(O)C(F)(F)F (stereo not drawn)	-7%	0%	-9%	0.79µM*	2
